The values below come from PubChem BioAssay (EPA / NIEHS).

Structures are written as SMILES. The source made the active and inactive calls. How the source made its calls: active means hit-call score of the fitted dose curve at least 0.9, where 1 is the maximum; inactive means score below 0.9.

Details in all cases: mRNA level, 48 h; actives raise or lower the signal
Read-out in experiment [1]: Bcl-2 (BID) gene, BID (gene 637)
Description: LTEA_HepaRG_BID: Life Technologies and Expression Analysis (LTEA) Assay for Bcl-2 (BID) gene using HepaRG (AID 2283476). The method in brief:
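Duplicate 48 h treatments of HepaRG cells in serum-free induction medium spanned 100 uM downward in half-log steps, 0.5% DMSO. Transcript change quantified by qRT-PCR against three housekeeping genes, fitted up or down versus DMSO.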

Read-out in a further experiment: Caspase-3 (Homo sapiens) (UniProt P42574)
Description: LTEA_HepaRG_CASP3: Life Technologies and Expression Analysis (LTEA) Assay for cysteine-aspartic acid protease (CASP3) using HepaRG (AID 2283477). The method in brief: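 HepaRG, 48 h exposure, 8 conc. (top 100 uM, half-log steps, duplicate), 0.5% DMSO vehicle; qRT-PCR of CASP3 transcript, housekeeping-normalised (ACTB/GAPDH/POLR2A); bidirectional curve fit vs DMSO baseline.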

Read-out in experiment [2]: cysteine-aspartic acid protease (CASP8), CASP8 (gene 841)
Description: LTEA_HepaRG_CASP8: Life Technologies and Expression Analysis (LTEA) Assay for cysteine-aspartic acid protease (CASP8) using HepaRG (AID 2283480). Put shortly:
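Concentration-response in duplicate up to 100 uM (half-log steps, 0.5% DMSO) on differentiated HepaRG cultures for 48 h. Expression change of CASP8 mRNA is determined by TaqMan qRT-PCR with housekeeping-gene normalization.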

Read-out in experiment [3]: Cytochrome P450 (CYP2B6), CYP2B6 (gene 1555)
Description: LTEA_HepaRG_CYP2B6: Life Technologies and Expression Analysis (LTEA) Assay for Cytochrome P450 (CYP2B6) using HepaRG (AID 2283481). Put shortly:
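Read-out is CYP2B6 mRNA by TaqMan qRT-PCR, normalized to three housekeeping genes and fitted bidirectionally against 0.5% DMSO baseline. Human HepaRG cells received test chemicals for 48 h, top concentration 100 uM, half-log dilutions.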

Read-out in experiment [4]: Cytochrome P450 2C19 (Homo sapiens) (UniProt P33261)
Description: LTEA_HepaRG_CYP2C19: Life Technologies and Expression Analysis (LTEA) Assay for CYP2C19 using HepaRG (AID 2283482). The method in brief:
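HepaRG, 48 h chemical exposure, 8-pt half-log series from 100 uM in 0.5% DMSO, duplicates. Readout: CYP2C19 mRNA by TaqMan qRT-PCR, housekeeping-normalized. Bidirectional fit vs DMSO baseline; phenobarbital 1mM as induction control.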

Read-out in a further experiment: CYP2C8 (gene 1558)
Description: LTEA_HepaRG_CYP2C8: Life Technologies and Expression Analysis (LTEA) Assay for CYP2C8 using HepaRG (AID 2283483). Put shortly: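 This is a transcriptional endpoint in HepaRG cultures: 48 h exposure, highest concentration 100 uM. CYP2C8 mRNA is quantified by TaqMan qRT-PCR.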

Read-out in a further experiment: CYP2C9 (gene 1559)
Description: LTEA_HepaRG_CYP2C9: Life Technologies and Expression Analysis (LTEA) Assay for CYP2C9 using HepaRG (AID 2283484). Put shortly:
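Eight-point concentration-response (highest 100 uM, half-log dilutions) in HepaRG cells for 48 h; CYP2C9 expression by qRT-PCR normalized to ACTB, GAPDH, POLR2A. Bidirectional fit, DMSO baseline.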

Read-out in another experiment: CYP2E1 (gene 1571)
Description: LTEA_HepaRG_CYP2E1: Life Technologies and Expression Analysis (LTEA) Assay for CYP2E1 using HepaRG (AID 2283485). The method in brief: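 CYP2E1 transcript measured by Fluidigm qRT-PCR against three housekeeping genes in human HepaRG cells treated 48 h (top 100 uM, half-log steps, 0.5% DMSO vehicle). Gain or loss fitted relative to DMSO baseline.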

Read-out in experiment [5]: Cytochrome P450 (CYP1A2), CYP1A2 (gene 1544)
Description: LTEA_HepaRG_CYP1A2: Life Technologies and Expression Analysis (LTEA) Assay for Cytochrome P450 (CYP1A2) using HepaRG (AID 2283479). The method in brief:
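HepaRG, 48 h exposure, top 100 uM, half-log 8-pt, 0.5% DMSO vehicle, duplicates. Readout: TaqMan qRT-PCR of CYP1A2 mRNA, housekeeping-normalized (ACTB/GAPDH/POLR2A). Gain/loss fit relative to DMSO baseline.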

Sequence of Cytochrome P450 2C19 (Homo sapiens) (P33261 whole entry, looked up): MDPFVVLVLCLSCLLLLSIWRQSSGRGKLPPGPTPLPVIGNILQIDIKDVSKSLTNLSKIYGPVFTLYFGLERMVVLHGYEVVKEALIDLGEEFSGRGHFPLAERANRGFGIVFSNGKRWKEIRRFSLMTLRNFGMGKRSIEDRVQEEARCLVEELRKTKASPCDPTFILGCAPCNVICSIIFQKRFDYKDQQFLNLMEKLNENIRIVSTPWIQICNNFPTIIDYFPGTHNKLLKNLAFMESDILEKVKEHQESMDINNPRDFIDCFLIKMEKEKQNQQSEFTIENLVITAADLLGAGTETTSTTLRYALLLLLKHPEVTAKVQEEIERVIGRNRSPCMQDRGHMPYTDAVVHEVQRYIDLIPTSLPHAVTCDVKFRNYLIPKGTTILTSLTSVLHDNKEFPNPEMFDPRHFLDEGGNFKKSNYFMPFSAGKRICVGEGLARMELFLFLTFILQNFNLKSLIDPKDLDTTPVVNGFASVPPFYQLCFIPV
Sequence of Caspase-3 (Homo sapiens) (P42574 whole entry, looked up): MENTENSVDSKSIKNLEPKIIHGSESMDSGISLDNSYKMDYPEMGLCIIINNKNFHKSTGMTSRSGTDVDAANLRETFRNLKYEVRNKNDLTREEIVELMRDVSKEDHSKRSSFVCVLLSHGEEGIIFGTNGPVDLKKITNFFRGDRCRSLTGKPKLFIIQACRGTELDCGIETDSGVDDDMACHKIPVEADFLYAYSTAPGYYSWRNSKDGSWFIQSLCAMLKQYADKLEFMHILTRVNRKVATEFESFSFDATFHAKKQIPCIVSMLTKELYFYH

A word on the AC50: it is the concentration giving half of the maximal activity seen. For `Cc1c2ccccc2c(C)c2c1ccc1ccccc12`, the outcome (in [1]; with Caspase-3 (Homo sapiens); in [2]) was inactive. For the same molecule, the AC50 in [3] is 50 µM (active); in [4], 75.9 µM (active); with CYP2C8 (gene 1558), 37.7 µM (active); with CYP2C9 (gene 1559), 37.2 µM (active); in the experiment with CYP2E1 (gene 1571) it was 18.8 µM (active).
As for `Cc1ccc2oc(CN(Cc3ccccc3)C(=O)Nc3c(F)cc(F)cc3F)c(-c3ccc(Cl)cc3)c2c1`, the outcome (in [1]; with Caspase-3 (Homo sapiens); in experiment [2]; in [4]; with CYP2C8 (gene 1558)) was inactive. Besides, the AC50 in [3] is 77 µM (active); with CYP2C9 (gene 1559) it was 12.4 µM (active); with CYP2E1 (gene 1571), 28.4 µM (active).
For `CCCOC(=O)c1cc(O)c(O)c(O)c1`, the molecule was called inactive (in experiment [1]; with Caspase-3 (Homo sapiens); in the experiment with CYP2C8 (gene 1558); in the experiment with CYP2C9 (gene 1559)). For the same molecule, the AC50 in experiment [3] was 0.674 µM (active); in [4], 0.793 µM (active); in the experiment with CYP2E1 (gene 1571), 21.6 µM (active).
As to `CC(=O)N1CCN(c2ccc(OC[C@H]3CO[C@](Cn4ccnc4)(c4ccc(Cl)cc4Cl)O3)cc2)CC1`, the outcome (in experiment [1]; with Caspase-3 (Homo sapiens)) was inactive. Besides, the AC50 in [3] is 12.7 µM (active); with CYP2C8 (gene 1558), 22.9 µM (active); in the experiment with CYP2C9 (gene 1559), 12.7 µM (active); with CYP2E1 (gene 1571), 12.9 µM (active).
Take `CC(C)(C)c1cc(/C=C2\SC(N)=NC2=O)cc(C(C)(C)C)c1O`: the AC50 is 15.8 µM (active) in [1]; 15.8 µM (active) with Caspase-3 (Homo sapiens); 93.7 µM (active) in [3]; 26.3 µM (active) in experiment [4]; 12.2 µM (active) with CYP2C9 (gene 1559); 83.2 µM (active) with CYP2E1 (gene 1571). The outcome (in experiment [5]; with CYP2C8 (gene 1558)) was inactive.
Consider `O=C(O)Cn1c(=O)n(Cc2ccc(Br)cc2F)c(=O)c2ccc(Cl)cc21`, for which the result (in [1]; with Caspase-3 (Homo sapiens); with CYP2C9 (gene 1559)) was inactive. Besides, the AC50 is 32.7 µM (active) in experiment [3], 13 µM (active) in experiment [4], 17 µM (active) in the experiment with CYP2C8 (gene 1558) and 25.8 µM (active) with CYP2E1 (gene 1571).
With `Oc1ccc2ccccc2c1`, the result (in experiment [1]; in the experiment with Caspase-3 (Homo sapiens); in [3]; in [4]; with CYP2C8 (gene 1558); in the experiment with CYP2C9 (gene 1559)) was inactive. Besides, the outcome in the experiment with CYP2E1 (gene 1571) was inactive.
Turning to `Oc1ccccc1`, the molecule was classed as inactive (in experiment [1]; with Caspase-3 (Homo sapiens); in [2]; in experiment [3]; in [4]; with CYP2C8 (gene 1558)). Besides, the molecule was called inactive with CYP2C9 (gene 1559) and with CYP2E1 (gene 1571).
Consider `CCCCCCCCN(C)CCCCCCCC`, for which the molecule was called inactive (in experiment [1]; in the experiment with Caspase-3 (Homo sapiens); in experiment [5]; in experiment [3]; in [4]; with CYP2C8 (gene 1558)). The molecule was called inactive with CYP2C9 (gene 1559) and with CYP2E1 (gene 1571).
For the molecule `NC(=O)c1nc(-c2cccc(-c3cc(F)ccc3OCC(F)(F)C(F)(F)F)c2)n[nH]1`, the molecule was classed as inactive (in [1]; with Caspase-3 (Homo sapiens); in [2]; in [3]; in [4]; in the experiment with CYP2C8 (gene 1558)). The molecule was called inactive in the experiment with CYP2C9 (gene 1559). Further, the AC50 with CYP2E1 (gene 1571) was 16.9 µM (active).
On to `CC(C)(O)c1ccc(CNC(=O)c2cccnc2Oc2ccc3nonc3c2)cc1`, for which the molecule was called inactive (in experiment [1]; with Caspase-3 (Homo sapiens); in experiment [2]; with CYP2C9 (gene 1559)). The AC50 in experiment [3] was 0.987 µM (active); in experiment [4], 12.1 µM (active); with CYP2C8 (gene 1558), 13 µM (active); with CYP2E1 (gene 1571), 34.2 µM (active).
Take `CN(C)C(=O)C1(N2CCCCC2)CCN(CC[C@@]2(c3ccc(Cl)c(Cl)c3)CN(C(=O)c3ccccc3)CCO2)CC1`: the call (in experiment [1]; with Caspase-3 (Homo sapiens)) was inactive. For the same molecule, the AC50 was 27.8 µM (active) in [3]; 23.9 µM (active) in [4]; 28 µM (active) with CYP2C8 (gene 1558); 21.9 µM (active) in the experiment with CYP2C9 (gene 1559); 8.56 µM (active) with CYP2E1 (gene 1571).
In the case of `COc1ccc2cc(S(=O)(=O)N[C@H](CC(=O)N[C@H](Cc3ccc(CN4[C@H](C)CCC[C@@H]4C)cc3)C(=O)N(C)C(C)C)c3ccc4c(c3)OCO4)ccc2c1`, the AC50 was 21.6 µM (active) in experiment [1]; 19.4 µM (active) with Caspase-3 (Homo sapiens); 11.5 µM (active) in experiment [3]; 23.7 µM (active) in [4]; 11.9 µM (active) in the experiment with CYP2C9 (gene 1559); 29.7 µM (active) with CYP2E1 (gene 1571). For the same molecule, the outcome in the experiment with CYP2C8 (gene 1558) was inactive.
As for `CN1C(=O)N(c2ccccc2Br)Cc2cnc(Nc3ccc4c(c3)OCC(CO)O4)nc21` (configuration not stated), the AC50 is 70.7 µM (active) in experiment [1]; 66.4 µM (active) with Caspase-3 (Homo sapiens); 74.3 µM (active) in experiment [3]; 35.4 µM (active) in [4]; 32.7 µM (active) with CYP2C9 (gene 1559); 35 µM (active) in the experiment with CYP2E1 (gene 1571). The outcome with CYP2C8 (gene 1558) was inactive.
For the molecule `OCCO`, the molecule was classed as inactive (in experiment [1]; in experiment [5]; in experiment [3]; in [4]; with CYP2C8 (gene 1558); with CYP2C9 (gene 1559)). In addition, the result in the experiment with CYP2E1 (gene 1571) was inactive. Also, in the experiment with Caspase-3 (Homo sapiens), the AC50 was 9.97 µM (active).
Regarding `CCCC(=O)OCCC(C)C`, the outcome (in experiment [1]; with Caspase-3 (Homo sapiens); in experiment [3]; in [4]; with CYP2C8 (gene 1558); with CYP2C9 (gene 1559)) was inactive. Moreover, the molecule was classed as inactive with CYP2E1 (gene 1571). The concentration at half-maximal activity (AC50) in experiment [5] is 50 µM (active).
Regarding `Clc1ccccc1C(c1ccccc1)(c1ccccc1)n1ccnc1`, the result (in experiment [1]; in the experiment with Caspase-3 (Homo sapiens); in experiment [2]) was inactive. The AC50 in [3] is 26 µM (active); in experiment [4], 27.4 µM (active); with CYP2C8 (gene 1558), 23.9 µM (active); in the experiment with CYP2C9 (gene 1559), 93.4 µM (active); in the experiment with CYP2E1 (gene 1571), 11.3 µM (active).
Consider `O=C(OCCCCCCOC(=O)c1ccccc1)c1ccccc1`, for which the molecule was classed as inactive (in experiment [1]; with Caspase-3 (Homo sapiens); in [2]; in experiment [3]; in experiment [4]; with CYP2C8 (gene 1558)). In addition, the result with CYP2C9 (gene 1559) and with CYP2E1 (gene 1571) was inactive. In addition, in experiment [5], the half-maximal activity concentration (AC50) was 12.5 µM (active).
